{
  "source": "ChEMBL document CHEMBL3433997",
  "about": "“St. Jude Leishmania screening dataset” (2016)",
  "data": [
    {"target": "Solute carrier family 2, facilitated glucose transporter member 1 (Homo sapiens) (UniProt P11166)", "sequence (P11166 whole entry)": "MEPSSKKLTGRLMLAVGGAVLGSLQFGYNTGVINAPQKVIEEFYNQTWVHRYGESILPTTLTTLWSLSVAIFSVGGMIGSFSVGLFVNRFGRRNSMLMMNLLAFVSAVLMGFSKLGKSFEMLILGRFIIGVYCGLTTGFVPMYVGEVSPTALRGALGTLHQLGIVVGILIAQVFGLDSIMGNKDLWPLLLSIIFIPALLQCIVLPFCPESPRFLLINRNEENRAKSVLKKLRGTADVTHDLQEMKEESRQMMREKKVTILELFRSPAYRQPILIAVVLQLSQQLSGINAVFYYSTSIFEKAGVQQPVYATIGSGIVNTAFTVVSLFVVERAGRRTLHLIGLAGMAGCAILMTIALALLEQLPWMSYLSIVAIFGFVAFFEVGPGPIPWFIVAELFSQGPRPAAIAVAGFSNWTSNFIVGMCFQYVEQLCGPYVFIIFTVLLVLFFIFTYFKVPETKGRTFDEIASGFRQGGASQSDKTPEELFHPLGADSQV", "assay": "ST_JUDE_LEISH: Cytotoxicity at 2uM final concentration against transgenic Leishmania Mexicana promastigotes LmGLUT1 that are glucose transport deficient and complemented with the human glucose transporter GLUT1. Activity is measured by DNA content using SYBR green in vitro", "assay_type": "functional", "units": {"inhibition": "%"}, "values": [
      {"smiles": "CC1CCCN1Cc1cccc(-c2ccc(C(=O)NCCOc3ccccc3)s2)c1", "note": "(stereo not given)", "inhibition": 72},
      {"smiles": "COc1cc2nc(N3CCC(CNC(=O)c4cc(Br)c(Br)s4)CC3)nc(N)c2cc1OC", "inhibition": 9.57},
      {"smiles": "COc1cc2c(cc1OC)CN(CCCCc1ccc(NC(=O)c3cc(Cl)cc(Cl)c3)cc1)CC2", "inhibition": 4.58},
      {"smiles": "O=C(Nc1cccc(-c2ccc(-c3nc4cc(C(F)(F)F)ccc4[nH]3)s2)c1)c1ccncc1", "inhibition": 8.37},
      {"smiles": "Cn1c(N)c(N=O)c(=O)[nH]c1=O", "inhibition": 1.53},
      {"smiles": "Cc1ccc(-c2nc3cc(C(=O)NC4CCN(Cc5ccccc5)CC4)ccc3[nH]2)cc1", "inhibition": 6.09},
      {"smiles": "CS(=O)(=O)c1ccc(-c2cnc(N)c(-c3ccc(O)cc3)c2)cc1", "inhibition": 2.19},
      {"smiles": "COc1ccc(Nc2ccnc3cc(-c4ccccn4)ccc23)cc1OC", "inhibition": 1.2},
      {"smiles": "COc1cc2nc(N[C@@H](CO)c3ccccc3)nc(NCc3ccccc3)c2cc1OC", "inhibition": 1.12},
      {"smiles": "O=C(Cn1c(CCc2cccc(F)c2F)cc(=O)c2ccccc21)N(Cc1ccc(-c2ccc(C(F)(F)F)cc2)cc1)C1CCN(CCN2CCOCC2)CC1", "inhibition": 1.92},
      {"smiles": "COc1ccc(CNCCc2cccs2)cc1-c1ccc(S(=O)(=O)NCCN2CCCC2)s1", "inhibition": 4.99},
      {"smiles": "CC(C)(CNCc1ccc(F)c(F)c1)c1nc(-c2ccc(Cl)c(O)c2)c(-c2ccncc2)[nH]1", "inhibition": 2.43},
      {"smiles": "CCCN(CCC)C(=O)c1cc(C(=O)N[C@@H](Cc2ccccc2)[C@H](O)CNCc2cccc(OC)c2)cc(N2CCCCS2(=O)=O)c1", "inhibition": 4.58},
      {"smiles": "N=C(Nc1nc(-c2ccccn2)cc2ccccc12)c1cccc(Cl)c1", "inhibition": 50.7},
      {"smiles": "O=C(N[C@@H](Cc1ccccc1)C(=O)NC1CCCCCC1)c1ccc(O)c(-c2ccc(Cl)c(Cl)c2)c1", "inhibition": 3.99},
      {"smiles": "O=C(NC1CC1)c1ccc(Nc2nccc(-c3c(-c4cccc(NC(=O)c5c(F)cccc5F)c4)nn4ccccc34)n2)cc1", "inhibition": 7.45},
      {"smiles": "O=C(Nc1ccccc1)Nc1ccc(-c2cccc(-c3nc4cc(C(F)(F)F)ccc4[nH]3)c2)cc1", "inhibition": 4.44},
      {"smiles": "FC(F)(F)c1cc(CNCCCNc2nc3ccncc3[nH]2)ccc1Cl", "inhibition": 1.9},
      {"smiles": "CC(C)CCn1c(Sc2ccc([N+](=O)[O-])cc2C(F)(F)F)nnc1-c1ccccc1Cl", "inhibition": 1.8},
      {"smiles": "NC1CCN(Cc2cccc(-c3ccc(-c4nc5ccccc5[nH]4)s3)c2)C1", "note": "(stereo not given)", "inhibition": 3.94},
      {"smiles": "Cc1ccc(NC(=O)c2ccc3ncccc3c2)cc1OC1CCN(Cc2ccsc2)CC1", "inhibition": 3.79},
      {"smiles": "Cc1ccoc1C(=O)Nc1cccc(-c2cccc(-c3nc4ccccc4[nH]3)c2)c1", "inhibition": 12.3},
      {"smiles": "O=C(NCCCN1CCC(N2CCCCC2)CC1)c1ccc2nc(N3CCCCC3)sc2c1", "inhibition": 5.78},
      {"smiles": "O=C(Nc1n[nH]c2nc(-c3ccco3)c(Br)cc12)c1ccc(CN2CCCC2)cc1", "inhibition": 1.9},
      {"smiles": "O=C(/C=C/c1ccc(Cl)c(Cl)c1)NCCCCCN1CCC(NC(=O)c2ccc(F)cc2F)CC1", "inhibition": -3.32},
      {"smiles": "Cc1cc(-c2ccc(NC(=O)N3CCc4cc(Br)c(N5CCN(C)CC5)cc43)cc2)cc(C)n1", "inhibition": 9.14},
      {"smiles": "Cc1ccc(NC(=O)c2cccc(CN3CCCN(Cc4cccc(O)c4)CC3)c2)cc1", "inhibition": -0.49},
      {"smiles": "CCOC(=O)c1cc2c(CCN3C(=O)c4ccccc4C3=O)cn(C)c2cc1-c1ccncc1", "inhibition": 93},
      {"smiles": "CC1(C)C(=O)Nc2ccc3c(c21)CC1SC(=O)NN=C31", "note": "(stereo not given)", "inhibition": -0.91},
      {"smiles": "CNCCNCc1ccc(-c2ccc(-c3nc4cc(F)ccc4[nH]3)s2)cc1", "inhibition": 9.52},
      {"smiles": "CCCCCCCN1CC[C@@H](CCCc2ccnc3ccc(OC)cc23)[C@@H](CCN)C1", "inhibition": 3.03},
      {"smiles": "CN(C)CCCn1c(N)c(-c2nc3ccccc3[nH]2)c2nc(C#N)c(C#N)nc21", "inhibition": -1.02},
      {"smiles": "Cc1nc2cc(/C=C/C(=O)NC3CCC(CCN4CCc5ccc(C#N)cc5CC4)CC3)ccc2[nH]1", "note": "(stereo not given)", "inhibition": 3.09},
      {"smiles": "Cc1ccc(Nc2nccc(Nc3ccc4c(c3)nc(Nc3cc(C(C)(C)C)on3)n4C)n2)cc1S(C)(=O)=O", "inhibition": 3.26},
      {"smiles": "CCC(C)OC(=O)C1=C(C)NC2=C(C(=O)CC(c3ccc(OC)c(OC)c3)C2)C1c1ccc(O)cc1", "note": "(stereo not given)", "inhibition": 3.25},
      {"smiles": "CN1CCN(CC2(Nc3nccc(NCc4ccc(Cl)cc4Cl)n3)CCCCC2)CC1", "inhibition": 6.66},
      {"smiles": "CC(C)(C)CC(C)(C)c1ccc(O)c(C(=O)Nc2cccc([N+](=O)[O-])c2)c1", "inhibition": 1.48},
      {"smiles": "Cc1cccc(CC2CC(=O)N(c3ccc([N+](=O)[O-])cc3)C2=O)c1", "note": "(stereo not given)", "inhibition": 7.63},
      {"smiles": "CCN(CC)CCCN(C(=O)Nc1c(Cl)cncc1Cl)c1nc(-c2ccc(F)cc2)cs1", "inhibition": 2.47},
      {"smiles": "Cc1cc2c(cc1C(F)(F)F)N(C(=O)Nc1cc(OCCN(C)C)cc(C(F)(F)F)c1)CC2", "inhibition": -0.72}
    ]}
  ]
}
